This note sets out measurements from the supplement of paper PMC6555819.

Common to all, as to assay: PBM binding z-score (relative to random genomic background probes); higher = stronger binding; sequences stand for … in GC…GCGATTGACAGCGTAGAATGAAGG
Assay [1] concerns RARb homodimer (NR concentration 270 nM). In outline: (§1)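 Probes were double-stranded and carried 34-nt variable regions with direct-repeat seeds, single-nucleotide variants, half-site ablations and random human genomic background sequences, printed on custom Agilent 4×180K protein-binding microarrays. Arrays were incubated 1 h with ligand-free nuclear receptor dimers in PBS pH 7.4, 2% milk, 0.02% Triton X-100, 1 mM DTT, 0.2 mg/mL BSA and 0.4 mg/ml salmon testes DNA. Antibodies against each partner (one per run) detected binding, and scanned fluorescence was regression-normalized. Binding z-scores use the random background probes as reference.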

For assay [2], the system named is RARg:RXRa (NR concentration 270 nM, RXRa partner concentration 90 nM). The method, boiled down: as §1
Assay [3] relates to RARg homodimer (NR concentration 270 nM). In outline:
as §1

Assay [4] relates to RXRa DBDmut IVT, anti-RXR (DBD mutation: RXRa K156A/R161A, NR concentration 90 nM). In outline:
as §1

Assay [5] deals with RXRa homodimer (NR concentration 180 nM). The method, boiled down:
as §1

Assay [6] has as its system THRa:RXRa (NR concentration 90 nM, RXRa partner concentration 90 nM). In outline: as §1
Assay [7] has as its system THRa homodimer (NR concentration 90 nM). In outline: as §1
In assay [8] the test system is VDR homodimer (NR concentration 270 nM). In outline:
as §1

Turning to TGAATGAGGTTATAAGGTCAGGGAACGTTGCAAA, the PBM binding z-score was found to be 4 in assay [1]; 5.81 in assay [2]; 4.21 in assay [3]; 1.11 in assay [4]; 5.44 in assay [5]; 4.24 in assay [6]. Moreover, the PBM binding z-score in assay [7] was found to be 3.73; in assay [8] it was 1.88.

For AGAATGAGGTTAAGATCAGGAAAACAGAATACAT, the PBM binding z-score in assay [1] came to 0.79; in assay [2], 2; in assay [3] it was 1.73; in assay [4], 0.917; in assay [5] it was 2.65; in assay [6], 2.28. For the same sequence, the PBM binding z-score in assay [7] was found to be 0.529; in assay [8], 0.435.

Turning to CGTCCAATGTCATAGGAGGTCAGTGAAGACAGAT, the PBM binding z-score in assay [1] was 3.62; in assay [2] it was 3; in assay [3], 3.4; in assay [4], 0.694; in assay [5], 2.17; in assay [6], 4.28. Moreover, the PBM binding z-score in assay [7] was 0.745; in assay [8] it was 1.64.

GCTATTAGTTGAAAGCGCAACCGAATGATTCTCG: the PBM binding z-score in assay [1] is -0.696; in assay [2] it was -0.258; in assay [3], -0.0474; in assay [4] it was 0.445; in assay [5], -0.166; in assay [6] it was -0.508. The results for the PBM binding z-score in assay [7] and in assay [8] were -0.515 and -0.738, respectively.

In the case of GCTCTTAGTTGAAAGGGCAACCGAATGATTCTCG, the PBM binding z-score came to 1.96 in assay [1]; 1.34 in assay [2]; 1.31 in assay [3]; 0.899 in assay [4]; 1.18 in assay [5]; 0.622 in assay [6]. The PBM binding z-score is -0.289 in assay [7] and 0.164 in assay [8].

As for CGTCCAAGGTCAGCAGGTCCGTGAAAGCGACGTG, the PBM binding z-score in assay [1] is 4.13; in assay [2], 5.15; in assay [3] it was 5.97; in assay [4], 2.96; in assay [5], 3.76; in assay [6], 3.59. Besides, the figures for the PBM binding z-score in assay [7] and in assay [8] were 1.92 and 2.71, respectively.

In the case of ATCGAAAGGTCTAGGTGAGTATAGAGAAAGGGAA, the PBM binding z-score in assay [1] was 1.12; in assay [2], 1.23; in assay [3], 1.3; in assay [4] it was 0.133; in assay [5], 0.532; in assay [6], 0.835. Moreover, the PBM binding z-score in assay [7] was 0.338; in assay [8] it was -0.115.
